We go through 13 compounds from PubChem BioAssay (NCATS).

“And” between values parts separate entries of the source, which are not always exact repeats. Equal values may be shown once. Records with an inconclusive call do not appear. More than one record can exist for a structure, and the calls need not agree. The source made the active and inactive calls. Unless noted, the call rests on the fitted dose curve.

For test [1], the target named is Glucocorticoid receptor (Homo sapiens) (UniProt P04150). The test is described as follows: qHTS assay for small molecule agonists of glucocorticoid receptor signaling (AID 588532; active means well fitted curve in the direction sought with a large enough effect in the signal ratio, with a control signal flat; the % refers to the signal ratio;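 further: 100% = dexamethasone at 0.1 µM and 0% = DMSO only wells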). Particulars: HeLa MMTV-bla, beta-lactamase ratio, agonist, 18 h; stronger effect = higher value; percent of dexamethasone control, DMSO zero. The essentials: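 Using MMTV-bla HeLa cells in medium with 1% stripped FBS and 25 mM HEPES, compounds were titrated and incubated overnight-length (18 h). Beta-lactamase cleavage of CCF4 was quantified by dual-emission fluorescence.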
Glucocorticoid receptor (Homo sapiens), sequence (P04150 whole entry, looked up): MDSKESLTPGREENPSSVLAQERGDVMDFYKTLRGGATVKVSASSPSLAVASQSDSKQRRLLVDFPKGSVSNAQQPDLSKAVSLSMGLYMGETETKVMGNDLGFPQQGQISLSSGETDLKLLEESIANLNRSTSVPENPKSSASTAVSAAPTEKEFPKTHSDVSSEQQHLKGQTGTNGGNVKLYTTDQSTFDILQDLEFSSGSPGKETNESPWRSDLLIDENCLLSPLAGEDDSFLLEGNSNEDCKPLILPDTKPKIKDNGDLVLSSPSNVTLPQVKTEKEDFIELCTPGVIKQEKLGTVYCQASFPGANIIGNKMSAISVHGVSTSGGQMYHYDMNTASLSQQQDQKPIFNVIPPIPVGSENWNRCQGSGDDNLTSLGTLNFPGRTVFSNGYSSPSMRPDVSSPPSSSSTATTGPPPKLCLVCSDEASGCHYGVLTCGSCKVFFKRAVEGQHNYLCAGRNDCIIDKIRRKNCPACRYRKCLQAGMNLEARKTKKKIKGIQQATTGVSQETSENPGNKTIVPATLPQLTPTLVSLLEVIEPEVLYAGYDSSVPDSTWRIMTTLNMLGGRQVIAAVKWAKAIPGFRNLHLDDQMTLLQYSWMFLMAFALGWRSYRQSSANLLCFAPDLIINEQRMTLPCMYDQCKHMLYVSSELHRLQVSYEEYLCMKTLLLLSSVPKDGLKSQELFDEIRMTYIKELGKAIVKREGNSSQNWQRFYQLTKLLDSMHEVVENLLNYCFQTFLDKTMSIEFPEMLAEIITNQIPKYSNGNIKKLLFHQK

For test [2] the target is unchanged. The experiment in a line: qHTS assay for small molecule antagonists of glucocorticoid receptor signaling (AID 588533; active means well fitted inhibition curve with a large enough effect in the signal ratio, with a control signal flat, not every such curve was filed as active; the % refers to the signal ratio;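 further: cells stimulated with 2 nM dexamethasone as agonist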; further: potency means the concentration at half of the fitted maximal effect). Conditions: HeLa MMTV-bla, GRE beta-lactamase ratio, antagonist mode, 18 h; series mostly up to 76.8 µM. A digest of the protocol:
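Antagonist-mode qHTS: compound titrations added to GRE-bla HeLa cells, then dexamethasone 2 nM final; 18 h, 37 C. CCF4 FRET fluorescence normalized to dexamethasone and DMSO; IC50 from Hill fit.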
On the technique in general: In qHTS, concentration-response curves come from the screen itself.

In test [3] the target is Peroxisome proliferator-activated receptor gamma (Homo sapiens) (UniProt P37231). The test is described as follows: qHTS assay for small molecule agonists of peroxisome proliferator-activated receptor gamma signaling (AID 588536; active means well fitted curve in the direction sought with a large enough effect in the signal ratio, with a control signal flat, not every such curve was filed as active; the % refers to the signal ratio;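 further: 0% = DMSO basal wells and 100% = rosiglitazone at 2 µM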). Particulars: HEK293 PPARg-UAS-bla, beta-lactamase ratio, 16 h, percent of rosiglitazone response, DMSO as zero; series mostly up to 76.7 µM. The essentials: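 This is an agonist-mode beta-lactamase reporter assay in HEK293 PPAR-gamma-UAS-bla cells with 1% charcoal/dextran FBS. Compound titrations ran 16 h at 37 C before CCF4 detection. EC50 and efficacy are Hill fits scaled to 2 uM rosiglitazone (100%) and DMSO basal.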
Peroxisome proliferator-activated receptor gamma (Homo sapiens), sequence (P37231 whole entry, looked up): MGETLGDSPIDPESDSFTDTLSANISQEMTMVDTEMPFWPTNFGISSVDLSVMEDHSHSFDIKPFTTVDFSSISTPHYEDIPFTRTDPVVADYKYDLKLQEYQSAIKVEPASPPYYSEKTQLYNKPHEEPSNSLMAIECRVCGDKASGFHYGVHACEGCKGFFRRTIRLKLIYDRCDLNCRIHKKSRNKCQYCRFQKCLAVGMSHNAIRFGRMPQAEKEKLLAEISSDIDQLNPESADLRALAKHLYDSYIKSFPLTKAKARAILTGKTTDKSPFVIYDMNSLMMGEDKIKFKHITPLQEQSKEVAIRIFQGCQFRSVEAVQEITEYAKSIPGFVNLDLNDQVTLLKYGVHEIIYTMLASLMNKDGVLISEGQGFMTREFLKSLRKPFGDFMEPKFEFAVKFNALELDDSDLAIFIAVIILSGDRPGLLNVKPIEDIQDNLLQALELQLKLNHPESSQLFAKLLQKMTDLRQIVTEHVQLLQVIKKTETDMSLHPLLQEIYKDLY

Test [4] shares this target. The experiment in a line: qHTS assay for small molecule antagonists of peroxisome proliferator-activated receptor gamma signaling (AID 588537; active means well fitted inhibition curve with a large enough effect in the signal ratio, with a control signal flat, not every such curve was filed as active; the % refers to the signal ratio;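 further: reporter cells co-stimulated with 50 nM rosiglitazone agonist during compound treatment; % of control where 0% means no effect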). Particulars: HEK293 PPARg-UAS-bla, beta-lactamase ratio, antagonist mode; series mostly up to 76.8 µM. A digest of the protocol:
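Antagonist-mode β-lactamase reporter screen run as a titration series. HEK293 PPARγ-UAS-bla cells are stimulated with rosiglitazone (50 nM final) for 16 h, then CCF4 is read at 460/530 nm. Data are scaled between DMSO and rosiglitazone and fitted to the Hill equation.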

Test [5] deals with Vitamin D3 receptor (Homo sapiens) (UniProt P11473). The test is described as follows: qHTS assay for small molecule antagonists of vitamin D receptor signaling (AID 588541).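 Further: receptor activated by calcitriol during compound treatment; on the % scale 0 is the no-effect control and ±100 the full control effect.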 Conditions: HEK293T VDR-UAS-bla, beta-lactamase ratio, antagonist mode; series mostly up to 76.7 µM. The essentials: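 Antagonist-mode beta-lactamase reporter assay: HEK293T VDR-UAS-bla cells were exposed to titrated compound alongside 1-alpha,25-dihydroxyvitamin D3 at 3 nM final for 16 h. Values were normalized to the 50 nM agonist control and DMSO basal, with IC50 and efficacy from Hill equation fits.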
Vitamin D3 receptor (Homo sapiens), sequence (P11473 whole entry, looked up): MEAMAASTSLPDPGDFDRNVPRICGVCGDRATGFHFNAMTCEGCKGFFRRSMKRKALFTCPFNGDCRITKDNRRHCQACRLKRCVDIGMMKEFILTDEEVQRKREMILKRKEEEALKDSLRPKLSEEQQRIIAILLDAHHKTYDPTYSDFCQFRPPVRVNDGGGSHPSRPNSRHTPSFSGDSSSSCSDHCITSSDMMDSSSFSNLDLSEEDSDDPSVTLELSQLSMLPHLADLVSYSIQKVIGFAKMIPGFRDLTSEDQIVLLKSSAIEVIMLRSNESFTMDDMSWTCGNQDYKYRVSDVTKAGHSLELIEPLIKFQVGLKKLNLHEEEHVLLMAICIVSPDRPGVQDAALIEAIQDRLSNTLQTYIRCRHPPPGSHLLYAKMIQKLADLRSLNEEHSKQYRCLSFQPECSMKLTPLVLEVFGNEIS

Test [6] can be described thus: qHTS assay for small molecule agonists of retinoid X receptor alpha signaling (AID 588544).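 On activation: 0% = DMSO basal wells and 100% = reference agonist.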 Particulars: HEK293T RXRa-UAS-bla, beta-lactamase reporter, 18 h; 530 nm emission.
For test [7], the target named is Retinoic acid receptor RXR-alpha (Homo sapiens) (UniProt P19793). The description is as above. Particulars: HEK293T RXRa-UAS-bla, beta-lactamase reporter, 18 h; series mostly up to 76.7 µM.
Retinoic acid receptor RXR-alpha (Homo sapiens), sequence (P19793 whole entry, looked up): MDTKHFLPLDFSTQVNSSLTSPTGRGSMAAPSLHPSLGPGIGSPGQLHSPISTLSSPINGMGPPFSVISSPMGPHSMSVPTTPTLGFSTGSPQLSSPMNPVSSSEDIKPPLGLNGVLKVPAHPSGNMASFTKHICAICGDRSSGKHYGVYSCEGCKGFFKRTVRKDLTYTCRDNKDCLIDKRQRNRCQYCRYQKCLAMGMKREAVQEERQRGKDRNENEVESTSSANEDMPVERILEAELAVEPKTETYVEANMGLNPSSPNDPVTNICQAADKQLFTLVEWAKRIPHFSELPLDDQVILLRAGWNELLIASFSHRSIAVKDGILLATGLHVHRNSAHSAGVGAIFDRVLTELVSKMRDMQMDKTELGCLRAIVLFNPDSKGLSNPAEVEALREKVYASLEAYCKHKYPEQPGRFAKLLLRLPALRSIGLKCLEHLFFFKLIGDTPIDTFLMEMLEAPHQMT
Test [8] addresses Thyroid hormone receptor beta (Homo sapiens) (UniProt P10828). The experiment in a line: qHTS assay for small molecule agonists of thyroid hormone receptor beta signaling (AID 588545).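 Further: 0% = DMSO only and 100% = 10 nM T3.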 Conditions: TR-UAS-bla GripTite HEK 293, beta-lactamase ratio, agonist mode, 18 h, percent of T3 response, DMSO as zero; series mostly up to 76.7 µM. The essentials:
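Compounds were tested as agonists in TR-UAS-bla-GripTite HEK 293 cells. After 18 hrs at 37 C, CCF4 substrate was added and fluorescence read after 2 hrs at room temperature.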

Test [9] can be described thus: qHTS assay for small molecule antagonists of retinoid X receptor alpha signaling (AID 588546; active means well fitted inhibition curve with a large enough effect in the signal ratio, with a control signal flat, not every such curve was filed as active; the % refers to the signal ratio; further: potency means the concentration at half of the fitted maximal effect;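 on max response: cells stimulated with 9-cis-retinoic acid as agonist; on the % scale 0 is the no-effect control and ±100 the full control effect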). Conditions: HEK293T RXRa-UAS-bla, beta-lactamase ratio, antagonist mode; measured here: W530 green channel, cytotoxicity proxy. The essentials: (§1)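 Beta-lactamase reporter inhibition, read as CCF4 fluorescence ratio (ex 405, em 460/530 nm) after 2 h at RT. HEK293T UAS-bla cells, 2500/well, were stimulated with 9-cis-RA at 500 or 100 nM final alongside test compound for 18 h at 37 C.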

Test [10] concerns the target Retinoic acid receptor RXR-alpha (Homo sapiens) (UniProt P19793). The description is as above. Particulars: HEK293T RXRa-UAS-bla, beta-lactamase ratio, antagonist mode. The essentials: as §1
Test [11] has as its target Thyroid hormone receptor beta (Homo sapiens) (UniProt P10828). The experiment in a line: qHTS assay for small molecule antagonists of thyroid hormone receptor beta signaling (AID 588547; active means well fitted inhibition curve with a large enough effect in the signal ratio, with a control signal flat, not every such curve was filed as active; the % refers to the signal ratio;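 further: cells stimulated with 0.4 nM T3 agonist during compound exposure; on the % scale 0 is the no-effect control and ±100 the full control effect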). Particulars: TR-UAS-bla HEK293, beta-lactamase ratio, antagonist mode, 18 h. The essentials: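 Inhibition of T3-driven (0.4nM final) beta-lactamase reporter activity was measured over 0.59 nM to 92 uM compound after 18 h at 37 C. The cells were GripTite HEK293 TR-UAS-bla in charcoal/dextran-stripped serum, with CCF4 ratio read-out and IC50 from Hill fits.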

For test [12], the target named is Voltage-gated inwardly rectifying potassium channel KCNH2 (Homo sapiens) (UniProt Q12809). The experiment in a line: qHTS Assay for Small Molecule Inhibitors of the Human hERG Channel Activity (AID 588834; active means well fitted curve in the direction sought with a large enough effect; an effect the other way counts as inactive or inconclusive;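 further: lower thallium flux fluorescence means stronger hERG block; nearly all actives have a fitted effect of over 50% in size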; further: potency means the concentration at half of the fitted maximal effect). Conditions: U2OS BacMam hERG, FluxOR thallium flux fluorescence; series mostly up to 46.1 µM. A digest of the protocol: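 Cells were infected with hERG-BacMam virus for 4 hrs at room temperature, grown overnight, then seeded at 2000/well. After dye loading and roughly 10 min compound treatment, thallium influx was triggered and fluorescence recorded.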
Voltage-gated inwardly rectifying potassium channel KCNH2 (Homo sapiens), sequence (Q12809 whole entry, looked up): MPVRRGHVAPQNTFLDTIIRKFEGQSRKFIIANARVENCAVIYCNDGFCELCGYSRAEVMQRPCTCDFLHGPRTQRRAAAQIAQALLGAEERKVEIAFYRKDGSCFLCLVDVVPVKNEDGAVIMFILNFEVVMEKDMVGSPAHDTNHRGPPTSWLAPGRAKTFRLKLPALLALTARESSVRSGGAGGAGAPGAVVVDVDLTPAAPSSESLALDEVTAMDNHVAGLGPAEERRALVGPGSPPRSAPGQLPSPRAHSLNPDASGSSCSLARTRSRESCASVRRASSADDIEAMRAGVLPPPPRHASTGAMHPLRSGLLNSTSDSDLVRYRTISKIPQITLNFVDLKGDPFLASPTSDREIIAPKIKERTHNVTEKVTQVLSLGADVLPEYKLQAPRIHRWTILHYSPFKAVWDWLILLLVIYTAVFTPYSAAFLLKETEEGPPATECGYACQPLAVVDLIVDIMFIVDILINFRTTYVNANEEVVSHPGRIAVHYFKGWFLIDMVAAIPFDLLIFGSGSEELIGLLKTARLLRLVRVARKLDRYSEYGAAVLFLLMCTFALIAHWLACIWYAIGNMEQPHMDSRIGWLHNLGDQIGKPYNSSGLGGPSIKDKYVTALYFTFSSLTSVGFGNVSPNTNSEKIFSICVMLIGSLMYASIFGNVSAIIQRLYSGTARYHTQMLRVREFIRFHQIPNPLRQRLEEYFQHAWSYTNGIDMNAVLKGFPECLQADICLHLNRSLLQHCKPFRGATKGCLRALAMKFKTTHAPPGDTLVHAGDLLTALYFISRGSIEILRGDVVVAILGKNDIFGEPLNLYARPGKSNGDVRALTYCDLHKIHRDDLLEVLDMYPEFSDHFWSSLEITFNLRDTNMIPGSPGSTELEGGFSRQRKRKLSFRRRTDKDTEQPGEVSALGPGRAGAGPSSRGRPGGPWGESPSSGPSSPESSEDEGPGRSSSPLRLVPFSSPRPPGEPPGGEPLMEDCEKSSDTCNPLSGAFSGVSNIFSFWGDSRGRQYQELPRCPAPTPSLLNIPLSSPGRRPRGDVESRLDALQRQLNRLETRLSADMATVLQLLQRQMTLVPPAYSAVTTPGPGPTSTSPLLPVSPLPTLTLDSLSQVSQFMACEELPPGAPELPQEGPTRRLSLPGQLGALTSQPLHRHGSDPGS

For test [13], the target named is Luciferin 4-monooxygenase (Photinus pyralis) (UniProt P08659). The test is described as follows: Biochemical firefly luciferase enzyme assay for NPC (AID 624030; active means well fitted curve in the direction sought with a large enough effect; an effect the other way counts as inactive or inconclusive;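 further: purified P. pyralis luciferase at 10 nM with luciferin and ATP substrate; 0% = DMSO and -100% = full luciferase inhibition by PTC124 control; nearly all actives have a fitted effect of over 70% in size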). Particulars: purified P. pyralis luciferase, luminescence, 5 min; series mostly up to 58.6 µM. The essentials:
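Direct inhibition of firefly luciferase enzyme (10 nM final, 50 mM Tris Acetate) assessed by luminescence within 5 minutes. Percent activity scaled between DMSO and PTC124 positive control, with concentration-effect curves classified by fit quality and response.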

Test [14] in a line: S16 Schwann cell viability assay (CellTiter-Glo assay) (AID 624031; active means well fitted curve in the direction sought with a large enough effect; an effect the other way counts as inactive or inconclusive; further: nearly all actives have a fitted effect of over 70% in size; further: potency means the concentration at half of the fitted maximal effect). Particulars: S16 rat Schwann cells viability, 24 h; series mostly up to 57.5 µM. The essentials: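 Native S16 rat Schwann cells, 500-750 cells/well in DMEM with 10% FBS, dosed with compound after overnight culture and incubated 24h at 37 degree Celsius/5% CO2. Viability by CellTiter-Glo luminescence; % activity normalized to no-cell wells and DMSO-treated cells.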

Test [15] is described as follows: S16 Schwann cell PMP22 intronic element firefly luciferase assay (AID 624032; active means well fitted curve in the direction sought with a large enough effect; an effect the other way counts as inactive or inconclusive; further: nearly all actives have a fitted effect of over 30% in size; further: potency means the concentration at half of the fitted maximal effect). Conditions: S16 rat Schwann cells, PMP22 element FLuc, 24 h; series mostly up to 57.5 µM. The essentials: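 Luciferase reporter of PMP22 intronic-element expression in stably transfected S16 rat Schwann cells, read by ONE-Glo luminescence after 24 h compound exposure at 37 C. Activity scaled between DMSO (0%) and positive-control PTC124; concentration-effect curves quality-classified.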

Test [16] is described as follows: S16 Schwann cell PMP22 intronic element beta-lactamase assay (AID 624044).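 Further: 0% = DMSO and -100% = potassium clavulanate positive control; nearly all actives have a fitted effect of over 15% in size.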 Particulars: S16 rat Schwann cells, PMP22 element beta-lactamase FRET, 24 h; series mostly up to 38.3 µM. The essentials:
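Beta-lactamase reporter under a PMP22 intronic regulatory element in stable S16 rat Schwann cells; 24 h compound exposure. 460 nm blue signal normalized between DMSO (0%) and potassium clavulanate, with 535 nm FRET tracking viability; curves classed by r2 and response.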

Test [17] concerns the target Peroxisome proliferator-activated receptor delta (Homo sapiens) (UniProt Q03181). The test is described as follows: qHTS assay for small molecule agonists of peroxisome proliferator-activated receptor delta signaling (AID 588534).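 Further: 0% = DMSO basal wells and 100% = positive control agonist at 10 µM.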 Particulars: HEK293T PPARdelta-UAS-bla, beta-lactamase ratio, 18 h; series mostly up to 76.7 µM. A digest of the protocol: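 Agonist-mode beta-lactamase reporter readout (CCF4 dye, 2 h at RT) after 18 h at 37 °C exposure to a titration; Hill-equation fitting gave EC50 and maximal response.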

Test [18] can be described thus: qHTS assay for small molecule antagonists of peroxisome proliferator-activated receptor delta signaling (AID 588535; active means well fitted inhibition curve with a large enough effect in the signal ratio, with a control signal flat, not every such curve was filed as active; the % refers to the signal ratio; further: potency means the concentration at half of the fitted maximal effect;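 on max response: cells co-treated with a PPAR-delta agonist as stimulator during compound exposure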). Particulars: HEK293T PPARd-UAS-bla, beta-lactamase FRET ratio, 18 h; 460 nm channel. The essentials:
(§2)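 Titrations were run on PPAR-delta-UAS-bla HEK293T cells in charcoal/dextran-stripped serum, incubated 18 h at 37 C. CCF4 fluorescence (460/530 nm) after 2 h RT; Hill equation yields IC50 and maximal response.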

Test [19] concerns the target Peroxisome proliferator-activated receptor delta (Homo sapiens) (UniProt Q03181). The description is as above. Conditions: HEK293T PPARd-UAS-bla, beta-lactamase FRET ratio, 18 h; series mostly up to 76.7 µM. A digest of the protocol:
as §2

Thyroid hormone receptor beta (Homo sapiens), sequence (P10828 whole entry, looked up): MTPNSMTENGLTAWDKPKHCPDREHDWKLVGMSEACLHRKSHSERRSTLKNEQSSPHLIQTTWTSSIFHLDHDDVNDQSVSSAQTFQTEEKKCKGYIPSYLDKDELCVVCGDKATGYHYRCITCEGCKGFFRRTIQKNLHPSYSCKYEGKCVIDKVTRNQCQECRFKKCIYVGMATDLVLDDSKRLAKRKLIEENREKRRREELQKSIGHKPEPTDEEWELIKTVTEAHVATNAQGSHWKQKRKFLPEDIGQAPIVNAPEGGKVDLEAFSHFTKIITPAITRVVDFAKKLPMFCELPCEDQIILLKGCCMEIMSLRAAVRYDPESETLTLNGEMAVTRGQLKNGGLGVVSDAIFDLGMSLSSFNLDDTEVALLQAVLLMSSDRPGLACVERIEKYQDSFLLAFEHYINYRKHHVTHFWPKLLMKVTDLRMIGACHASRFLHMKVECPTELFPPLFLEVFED
Luciferin 4-monooxygenase (Photinus pyralis), sequence (P08659 whole entry, looked up): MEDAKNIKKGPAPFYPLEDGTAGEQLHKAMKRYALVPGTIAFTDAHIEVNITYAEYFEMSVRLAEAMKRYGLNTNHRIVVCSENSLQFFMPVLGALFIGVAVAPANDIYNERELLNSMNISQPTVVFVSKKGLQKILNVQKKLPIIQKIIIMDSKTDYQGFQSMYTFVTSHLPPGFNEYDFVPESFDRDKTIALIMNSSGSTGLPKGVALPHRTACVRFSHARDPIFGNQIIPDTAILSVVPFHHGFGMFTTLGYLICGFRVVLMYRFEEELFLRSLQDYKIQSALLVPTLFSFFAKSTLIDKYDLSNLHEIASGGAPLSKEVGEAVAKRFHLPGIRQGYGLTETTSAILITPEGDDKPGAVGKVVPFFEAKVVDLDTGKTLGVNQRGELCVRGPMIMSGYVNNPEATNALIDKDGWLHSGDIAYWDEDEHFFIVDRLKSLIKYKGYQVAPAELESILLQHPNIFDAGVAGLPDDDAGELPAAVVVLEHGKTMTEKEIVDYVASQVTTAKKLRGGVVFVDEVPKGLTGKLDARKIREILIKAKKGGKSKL
Peroxisome proliferator-activated receptor delta (Homo sapiens), sequence (Q03181 whole entry, looked up): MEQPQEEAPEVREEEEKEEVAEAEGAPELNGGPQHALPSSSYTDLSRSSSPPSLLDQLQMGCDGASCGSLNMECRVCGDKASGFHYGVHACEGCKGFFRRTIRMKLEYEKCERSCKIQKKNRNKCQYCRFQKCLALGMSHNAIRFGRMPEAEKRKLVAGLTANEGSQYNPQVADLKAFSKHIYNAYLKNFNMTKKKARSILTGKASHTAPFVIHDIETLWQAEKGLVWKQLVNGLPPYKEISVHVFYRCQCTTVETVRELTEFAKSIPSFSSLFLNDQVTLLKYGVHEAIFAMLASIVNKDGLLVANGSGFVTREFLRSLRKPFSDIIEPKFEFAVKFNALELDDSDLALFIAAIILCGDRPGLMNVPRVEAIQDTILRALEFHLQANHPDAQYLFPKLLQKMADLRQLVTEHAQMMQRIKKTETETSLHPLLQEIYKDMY

As for `O=c1n(Cl)c(=O)n(Cl)c(=O)n1Cl`, in test [1], the activation is 0.274% (inactive). For the same compound, the Potency result in test [2], in test [4], in test [12], in test [13], in test [14] and in test [15] was “inactive” in each case. The outcome in test [3], in test [5], in test [7] and in test [8] was inactive. The values for the max response in [6], in test [9] and in test [10] were -19.7%, -7.37% and 2.47% (inactive), respectively. Further, the activity change % (negative = inhibition) in test [11] was 4.09% (inactive).

On to `CCCCCCCCCCCC[N+](C)(C)CCOc1ccccc1`, for which, in test [5], the outcome was inactive. The Potency was 2.82 µM (active) and 5.01 µM (active) in test [12]; 32.2 µM (active) in test [14]; 25.6 µM (active) in test [15]. Besides, the Potency result in test [13] and in test [16] was “inactive” throughout.

For the compound `CCN(CC)C(=O)c1cccc(C)c1`, the outcome in [17] was inactive.

`CCNc1nc(Cl)nc(NCC)n1`: the activation in test [1] is 3.33% (inactive). Moreover, the Potency entry in [2], in test [4], in test [12], in test [13], in test [14] and in [15] was “inactive” in each case. Moreover, the outcome in test [3], in test [5], in test [7] and in test [8] was inactive. The max response was -18.2% in [6], -7.93% in [9] and 2.68% (inactive) in test [10]. Besides, the activity change % (negative = inhibition) in test [11] is 3.97% (inactive).

For `CN(C)CCC(c1ccccc1)c1ccccn1` (stereo unspecified), the result in [17] was inactive.

In the case of `CN(C)C(=S)SSC(=S)N(C)C`, the activation in [1] is 0.667% (inactive) and -2.28% (inactive). Also, the Potency result in [2] and in [19] was “inactive” throughout. For the same compound, the max response in test [18] amounted to 11.3%; in test [9], 18.1%. For the same compound, in test [8], the outcome was inactive. Further, the Potency in [10] was 44.7 µM (active); in test [12], “inactive and 44.7 µM (active)”; in test [14] it was 2.56 µM (active); in test [15], 1.44 µM (active).

`Cc1cc(C(C)(C)C)c(O)c(C(C)(C)C)c1`: in test [17], the outcome was inactive.

For the compound `C[C@@H]1C[C@@H]([C@H](O)CC2CC(=O)NC(=O)C2)C(=O)[C@@H](C)C1`, the max response was -115% and -59.6% in [18]; -10.1% in test [6]. In test [19], the Potency was 316 nM (active) and 199 nM (active). Further, the outcome in test [3], in [7] and in test [8] was inactive. Also, the activity change % (negative = inhibition) in test [11] was -37.8% (inactive). For the same compound, the Potency entry in test [12] was “inactive”.

With `CN(C)C(=O)Nc1ccc(Cl)c(Cl)c1`, in test [17], the outcome was inactive.

For `COC(=O)C1=C(C)NC(C)=C(C(=O)OC)C1c1ccccc1[N+](=O)[O-]`, the Potency in test [2] is 31.6 µM (active); in [15], 18.1 µM (active).

With `FC(F)(F)C(Cl)Br` (stereo unspecified), the outcome in test [17] was inactive.

As for `C[C@H]1C(=O)O[C@@H]2CCN3CC=C(COC(=O)[C@](C)(O)[C@]1(C)O)[C@H]23`, the activation in test [1] was 8.93% (inactive). The Potency entry in test [2], in test [4], in test [12], in test [13], in test [14] and in [15] was “inactive” throughout. The outcome in test [17], in [3], in test [5] and in [7] was inactive. Moreover, the results for the max response in test [6], in test [9] and in test [10] were -6.89%, -18.5% and -1.01% (inactive), respectively.

Regarding `CC(=O)Oc1ccc(C(c2ccc(OC(C)=O)cc2)c2ccccn2)cc1`, the result in test [17] was inactive.
